High-throughput results: PubChem BioAssay, several laboratories
Shown are actives, neighbours in structure and some others; about 1.3% of the full set was active somewhere.
CRFR2-BP antag: antagonists of CRF-binding protein/CRF-R2 receptor complex | 350,000 tested, 0.59% active | inhibition, % at 11.8 µM | AID 588475 | HEK293 CRF-R2/CRF-BP, CRF-induced calcium fluorescence;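 active = inhibition of the ligand-induced calcium signal above about 50% at the single tested concentration, limit read from the data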
Cardiac RTF inh: cardiac RTF calcium desensitization. inhibition, % at 7.15 µM. IANBD-labeled cardiac RTF, Ca2+ fluorescence. 340,000 tested, 0.12% active. P19429+P45379;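 active = inhibition above the mean inhibition of all tested compounds plus 3 SD, cut at about 17% in these data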;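 also: assay run at fixed EC70 calcium of 1.6 mM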
CRFR2-BP ag: CRF-BP/CRF-R2 complex agonism; HEK293 CRF-R2/CRF-BP, calcium dye fluorescence (FLIPR); percent of saturating CRF peptide response; activation, % at 13.2 µM; 350,000 tested, 0.46% active; AID 588473;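 active = activation of at least 50%, plus an integration ratio under a set limit after plate pattern correction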;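 also: plate controls were neutral control wells without compound for no effect and CRF at EC100 for full effect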
cardiac RTF act: increases calcium sensitivity of human cardiac regulated thin filaments | AID 493008 | activation, % at 7.2 µM | P19429+P45379 | IANBD-labeled TnC RTF fluorescence at EC20 calcium; 0% EC20 calcium, 100% full calcium | 340,000 tested, 0.24% active;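 active = activation above the mean over all tested compounds plus 3 SD, cut at about 30% in these data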;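 also: rise in fluorescence read as greater calcium sensitivity of cardiac thin filaments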
The depositor's hits bear a star; / = no result given.

SMILES	CRFR2-BP antag	Cardiac RTF inh	CRFR2-BP ag	cardiac RTF act
CN(CC(=O)Nc1ccc(Cl)c(Cl)c1)C(=O)CC1OC(=O)c2ccccc21 (stereo not given)	13.9	-2.4	-1.4	-8.9
O=[N+]([O-])c1cccc(/C=N/NC2=NCCCCC2)c1	51.8*	5.5	-1.7	-3.9
CC(C(=O)Nc1cccc(S(=O)(=O)N2CCOCC2)c1)N1CCN(C)CC1 (stereo not given)	-13.6	7.8	1.2	-2.6
CC(=O)n1c(C=Nc2ccc(Cl)cc2)c(O)c2ccccc21	-48.1	-0.7	16.4	38.0*
COc1ccccc1N(CC(=O)N1CCCC1)S(=O)(=O)c1ccc(C)cc1	22.3	7.5	0.0	-7.6
CN(C(=O)COC(=O)C(Cc1ccccc1)NC(=O)c1ccccc1)c1ccccc1 (stereo not given)	17.5	-0.1	1.0	10.3
O=C(CC1C(=O)N(c2ccc(Cl)cc2)C(=S)N1CCc1ccncc1)Nc1ccc(F)cc1 (stereo not given)	-40.6	0.7	13.6	39.0*
Cc1ccc(C(=O)COC(=O)CN2C(=O)C3C4CC(C(Br)C4Br)C3C2=O)cc1 (stereo not given)	-6.5	-3.0	-0.9	-4.4
COc1ccc(C2=CC(c3ccc(Cl)cc3)n3cnnc3N2)cc1OC (stereo not given)	-49.3	-27.4	79.6*	3.0
COc1ccc(CNC(=O)CN(C)S(=O)(=O)c2ccc3c(c2)n(C)c(=O)c(=O)n3C)cc1	69.3*	2.1	-0.8	0.6
CC(C)N1CCC(=O)NC1=O	4.2	-4.1	-4.3	6.7
N#CC1=C(N)Oc2cc(N)ccc2C1c1cccnc1 (stereo not given)	-5.1	-6.8	-0.5	7.2
CN(C)c1ccc(/C=C(\C#N)C(=O)c2ccccc2)cc1	-188.8	-105.5	211.7*	79.6*
O=C(NCc1ccco1)c1cc([N+](=O)[O-])ccc1Cl	7.7	5.0	2.3	1.0
CCOC(=O)C1CCCCN1Cc1ccc(OC)c(OC)c1 (stereo not given)	-6.2	-5.6	-1.9	-5.0
Cc1cc(N2CCOCC2)nc(NCc2ccccc2)n1	14.7	0.8	121.8*	-5.3
CCCC(=NCC(=O)O)C1=C(O)C(C(=O)OC)C(C)(C)CC1=O (stereo not given)	61.2*	-3.6	7.0	-6.6
c1ccc(-c2cnn3c(-c4ccccc4)c(-c4ccccc4)nc3n2)cc1	-202.3	-236.5	219.5*	378.1*
O=S(=O)(Cc1ccccc1Cl)NCCc1ccc(F)cc1	13.4	-8.8	-5.3	-1.7
O=C(COc1ccc2c3c(c(=O)oc2c1)CCCC3)N1CCN(c2ccccc2)CC1	-24.9	-0.1	-2.9	-1.8
COCCCn1c(N)c(-c2nc3ccccc3n2C)c2nc3ccccc3nc21	-179.8	-7.8	92.3*	5.0
COc1ccccc1-[n+]1c(C)cc(/C=C2\Sc3ccccc3N2C)cc1C	-169.2	-62.3	174.7*	48.4*
CCCn1nc(-c2ccccc2)c2nc3ccccc3nc21	-42.7	/	105.5*	/
CCC(Oc1ccccc1)C(=O)NCCOC (stereo not given)	-5.8	9.7	1.7	-4.6
Cc1onc(-c2ccc(Cl)cc2Cl)c1-c1csc(COc2ccccc2)n1	-2.2	-2.9	20.6	1.6
SMILES	CRFR2-BP antag	Cardiac RTF inh	CRFR2-BP ag	cardiac RTF act
O=[N+]([O-])c1cc(Cl)cc(/C=N/Nc2nc3ccccc3s2)c1O	81.5*	-0.5	-6.5	4.3
CC1CC(C)CN(CCCCOc2ccc([N+](=O)[O-])cc2)C1 (stereo not given)	-4.8	0.8	1.9	-0.5
Cc1cc(-n2c(C)cc(C(=O)CSc3nc4ccccc4c(=O)n3Cc3ccco3)c2C)no1	-50.7	-15.7	68.2*	0.7
CCc1nc(SCc2ccc(Cl)cc2)n[nH]1	8.9	0.7	0.3	6.4
CN1C(=O)C2(N=c3ccccc3=N2)c2ccccc21	68.3*	-0.7	-0.1	3.3
CCOc1ccccc1C1C(C#N)=C(N)Oc2n[nH]c(CC)c21 (stereo not given)	-3.2	-13.3	-5.0	4.8
CN(C(=O)CN1C(=O)/C(=C/c2ccccc2Cl)SC1=S)C1CCS(=O)(=O)C1 (stereo not given)	53.0*	-1.2	6.0	0.5
O=C(Cc1ccc(F)cc1)N[C@@H]1c2ccccc2CC[C@H]1OCc1ccccc1	13.8	-5.0	-2.6	-2.7
COc1ccc(NC2CCCN(C(=O)c3cccc(C)n3)C2)cc1OC (stereo not given)	102.7*	-4.5	0.5	-5.4
COc1ccc(NC(=O)CN(C)C(=O)c2cccc(S(=O)(=O)N3CCN(c4ccc(F)cc4)CC3)c2)cc1	79.3*	2.6	-0.5	2.0
Cc1cc(C)nc(SCCC(=O)Nc2ccccc2C)n1	74.6*	-2.4	0.0	-4.4
CCn1c2ccc(Cl)cc2c2nc3ccccc3nc21	-5.6	/	3.1	/
